The text below walks through data of PubChem BioAssay.

Calls of active or inactive are those of the source.

Assay [1] can be described thus: optical density shifts of acrAB sulA E. coli – strain DRC41, OD650, 48 h, E. coli filamentation inducer project, primary screen (AID 1152).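 Further: E. coli MC1000 strain DRC41 lacking acrAB efflux pump and sulA.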 The conditions noted are these: higher = more signal, called active from +8 up or from −8 down.
The nature of assay [2]: probe aLefty1 binding on compound microarray – biochemical, small-molecule microarray, 635/667 nm fluorescence, primary screen (AID 1153).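 Further: score merges spot fluorescence with signal-to-noise ratio from the scanned slide images.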 The conditions noted are these: higher = more signal.
The nature of assay [3]: plasmodial surface anion channel blockers, osmotic lysis – cell-based, P. falciparum Indochina, OD700, 1 h, primary screen (AID 1154). The conditions noted are these: P. falciparum Indochina infected RBC osmotic lysis, higher = more signal, called active from +8 up or from −8 down.
Assay [4] is described as follows: plasmodial surface anion channel blockers, osmotic lysis – cell-based, P. falciparum Indochina, OD700, 2 h, primary screen (AID 1155).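 Further: lysis reports solute entry through the parasite surface anion channel PSAC.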 The conditions noted are these: P. falciparum Indochina infected erythrocytes, higher = more signal, called active from +8 up or from −8 down.
Assay [5] in a line: changes in parasitized red cell lysis, either direction – P. falciparum Indochina, OD700, 3 h, PSAC antagonist project, primary screen (AID 1156). The conditions noted are these: P. falciparum-infected erythrocytes, osmotic lysis, higher = more signal, called active from +8 up or from −8 down.
Assay [6] can be described thus: plasmodial surface anion channel blockers, osmotic lysis – cell-based, P. falciparum Indochina, OD700, 18 h, primary screen (AID 1157). The conditions noted are these: P. falciparum Indochina infected erythrocytes, osmotic lysis OD700, 18 h; higher = more signal, called active from +8 up or from −8 down.
Assay [7] can be described thus: S6 kinase pathway phospho-S6 level changes – cell-based, A549, cytoblot, luminescence, serum-stimulated, primary screen (AID 1158).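 Further: serum-stimulated A549 lung adenocarcinoma cells; signal is phosphorylated S6 detected by cytoblot immunostaining with HRP secondary.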 The conditions noted are these: 5 h, higher = more signal.
The target of assay [8] is NADPH oxidase 2 (Homo sapiens) (UniProt P04839). As to the kind of experiment: compounds shifting NOX2 Amplex Red fluorescence – cell-based, HEK293-NOX2, PMA-stimulated, NOX inhibitor project, primary screen (AID 1159). Further: test concentration not given here. The conditions noted are these: 45 min, higher = more signal, called active from +8 up or from −8 down.
Sequence of NADPH oxidase 2 (Homo sapiens) (P04839 whole entry, looked up): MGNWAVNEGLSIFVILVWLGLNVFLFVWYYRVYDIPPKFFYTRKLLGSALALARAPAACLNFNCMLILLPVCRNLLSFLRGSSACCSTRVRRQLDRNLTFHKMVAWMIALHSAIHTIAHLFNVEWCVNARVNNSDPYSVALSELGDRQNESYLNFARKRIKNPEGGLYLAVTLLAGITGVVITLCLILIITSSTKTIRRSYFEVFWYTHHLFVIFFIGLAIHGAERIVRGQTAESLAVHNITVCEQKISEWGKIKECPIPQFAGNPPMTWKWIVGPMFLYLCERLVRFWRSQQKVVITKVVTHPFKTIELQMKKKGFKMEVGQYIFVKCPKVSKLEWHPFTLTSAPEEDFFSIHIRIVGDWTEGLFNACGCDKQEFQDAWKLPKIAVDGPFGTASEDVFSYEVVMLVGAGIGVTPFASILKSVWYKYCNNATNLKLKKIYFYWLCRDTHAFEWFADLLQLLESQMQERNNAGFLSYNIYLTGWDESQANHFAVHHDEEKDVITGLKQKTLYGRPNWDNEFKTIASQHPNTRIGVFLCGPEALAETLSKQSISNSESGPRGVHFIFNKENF
Assay [9] addresses NADPH oxidase 4 (Homo sapiens) (UniProt Q9NPH5). As to the kind of experiment: compounds shifting NOX4 Amplex Red fluorescence – cell-based, HEK293-NOX4, tetracycline-induced, NOX inhibitor project, primary screen (AID 1160). The conditions noted are these: HEK293-NOX4, Amplex Red H2O2 fluorescence, 45 min; higher = more signal, called active from +8 up or from −8 down.
The target of assay [10] is NADPH oxidase 5 (Homo sapiens) (UniProt Q96PH1). As to the kind of experiment: compounds shifting NOX5 Amplex Red fluorescence – cell-based, HEK293-NOX5, NOX inhibitor project, primary screen (AID 1161). The conditions noted are these: HEK293-NOX5, ionomycin, 45 min, higher = more signal.
Sequence of NADPH oxidase 5 (Homo sapiens) (Q96PH1 whole entry, looked up): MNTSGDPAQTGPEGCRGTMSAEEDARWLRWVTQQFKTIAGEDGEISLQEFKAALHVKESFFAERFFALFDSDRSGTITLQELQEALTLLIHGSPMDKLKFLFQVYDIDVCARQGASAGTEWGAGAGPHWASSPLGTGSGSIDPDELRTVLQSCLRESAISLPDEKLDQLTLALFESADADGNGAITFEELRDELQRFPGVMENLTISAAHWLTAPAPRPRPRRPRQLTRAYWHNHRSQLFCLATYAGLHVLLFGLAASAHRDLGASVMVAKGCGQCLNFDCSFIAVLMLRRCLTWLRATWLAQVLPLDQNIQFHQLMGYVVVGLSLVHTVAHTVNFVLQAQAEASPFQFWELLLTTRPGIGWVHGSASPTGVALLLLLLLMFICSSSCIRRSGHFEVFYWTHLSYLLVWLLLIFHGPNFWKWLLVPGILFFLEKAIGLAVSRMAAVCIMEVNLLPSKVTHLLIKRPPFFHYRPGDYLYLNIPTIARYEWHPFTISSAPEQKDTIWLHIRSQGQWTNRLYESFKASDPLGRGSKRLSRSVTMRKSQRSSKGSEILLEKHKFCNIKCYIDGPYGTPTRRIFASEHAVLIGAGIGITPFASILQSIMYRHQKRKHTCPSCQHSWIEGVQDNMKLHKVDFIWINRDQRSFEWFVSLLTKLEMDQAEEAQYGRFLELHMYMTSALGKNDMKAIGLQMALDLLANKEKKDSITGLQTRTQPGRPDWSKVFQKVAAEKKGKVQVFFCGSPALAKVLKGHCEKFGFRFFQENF
The nature of assay [11]: compound effects on lung adenocarcinoma cell viability – A549, calcein-AM fluorescence, 48 h, basal, profiling panel (AID 1162). Further: test concentration not given here. The conditions noted are these: higher = more signal.
Assay [12] can be described thus: compound effects on differentiated 3T3-L1 adipocyte viability – cell-based, 3T3-L1 adipocytes, calcein-AM fluorescence, 48 h, basal, profiling panel (AID 1163). Further: test concentration not given here. The conditions noted are these: 3T3-L1 adipocytes viability, higher = more signal.
Assay [13] can be described thus: compound effects on hepatocellular carcinoma cell viability – HepG2, calcein-AM fluorescence, 48 h, basal, profiling panel (AID 1164). Further: test concentration not given here. The conditions noted are these: higher = more signal.
A short description of assay [14]: compound effects on multiple myeloma cell viability – MM1S, calcein-AM fluorescence, 48 h, basal, profiling panel (AID 1165). Further: test concentration not given here. The conditions noted are these: higher = more signal.
A short description of assay [15]: calcein-AM signal in unstimulated myeloma cells – cell-based, calcein-AM fluorescence, 48 h, PK04 Diversity Set, profiling panel (AID 1166).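 Further: cells grown under basal conditions without added stimulus; test concentration not given here.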 The conditions noted are these: RPMI8226 myeloma viability, higher = more signal.
Assay [16] is described as follows: JC-1 mitochondrial signal, unstimulated HepG2 cells – cell-based, JC-1 fluorescence, 24 h, 100 nL compound, profiling panel (AID 1167). Further: test concentration not given here. The conditions noted are these: HepG2 mitochondrial potential, higher = more signal.
The nature of assay [17]: JC-1 mitochondrial signal, unstimulated adipocytes – cell-based, JC-1 fluorescence, 3T3-L1 adipocytes, 24 h, 100 nL compound, profiling panel (AID 1168). Further: test concentration not given here. The conditions noted are these: JC-1 mitochondrial fluorescence, higher = more signal, called active from +8 up or from −8 down.
A short description of assay [18]: JC-1 mitochondrial signal, unstimulated myeloma cells – cell-based, JC-1 fluorescence, RPMI8226, 24 h, 100 nL compound, profiling panel (AID 1169). Further: test concentration not given here. The conditions noted are these: JC-1 mitochondrial potential fluorescence, higher = more signal.
Assay [19] is described as follows: JC-1 mitochondrial signal, unstimulated MM1S myeloma – cell-based, JC-1 fluorescence, 24 h, 100 nL compound, profiling panel (AID 1170). Further: test concentration not given here. The conditions noted are these: MM1S mitochondrial potential, higher = more signal.
Assay [20] can be described thus: resazurin metabolic signal in A549 cells – cell-based, resazurin fluorescence, 24 h, PK04 Diversity Set, profiling panel (AID 1171). Further: test concentration not given here. The conditions noted are these: A549 viability, higher = more signal, called active from +8 up or from −8 down.

Sequence of NADPH oxidase 4 (Homo sapiens) (Q9NPH5 whole entry, looked up): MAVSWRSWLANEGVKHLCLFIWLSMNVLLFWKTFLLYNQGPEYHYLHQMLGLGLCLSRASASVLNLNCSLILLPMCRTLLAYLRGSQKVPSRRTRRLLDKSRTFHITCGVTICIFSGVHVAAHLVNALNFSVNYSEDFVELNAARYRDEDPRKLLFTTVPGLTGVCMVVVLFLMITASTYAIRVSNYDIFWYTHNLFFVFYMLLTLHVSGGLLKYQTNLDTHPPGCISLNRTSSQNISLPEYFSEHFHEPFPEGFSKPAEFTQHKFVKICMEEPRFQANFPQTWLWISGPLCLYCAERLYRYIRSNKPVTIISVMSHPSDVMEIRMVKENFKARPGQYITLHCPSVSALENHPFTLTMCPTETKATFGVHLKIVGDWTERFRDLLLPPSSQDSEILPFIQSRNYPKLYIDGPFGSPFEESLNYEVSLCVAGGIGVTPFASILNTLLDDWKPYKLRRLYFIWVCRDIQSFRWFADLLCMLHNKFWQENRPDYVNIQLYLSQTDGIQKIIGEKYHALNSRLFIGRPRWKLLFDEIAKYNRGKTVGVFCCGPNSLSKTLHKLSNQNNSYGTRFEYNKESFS

`Cc1cc(C)c(C(O)C2C=CC3C(=O)N(c4ccccc4)C(=O)C3N2Nc2ccccc2F)c(C)c1` (stereo not given): the z-score in [1] was -1.56 (inactive); in [3] it was 1.33 (inactive); in [4], 1.35 (inactive); in [5], -0.167 (inactive); in [6], 1.32 (inactive); in assay [7] it was -0.855. In addition, the z-score in [8] is -0.611 (inactive); in [9], -0.918 (inactive); in assay [10] it was -0.344; in [11], -0.472; in assay [12], -0.89; in [13], -0.631. The z-score in [14] is -1.57; in [15], 0.48; in [16] it was -1.84; in assay [17], -0.709 (inactive); in assay [18], -0.15; in [19], 1.01. Moreover, the z-score in [20] was 1.61 (inactive). For the same molecule, the composite z-score in assay [2] was -0.0111.
As for `[N-]=[N+]=Nc1ccccc1[C@@H]1OC(c2ccc(OCCCO)cc2)=N[C@]1(Cc1ccccc1)C(=O)O`, the z-score is 0.78 (inactive) in [1]; 33.2 (active) in assay [3]; 30 (active) in assay [4]; 3.46 (inactive) in assay [5]; 8.04 (active) in [6]; -0.465 in assay [7]. For the same molecule, the z-score was -1.61 (inactive) in [8]; 1.27 (inactive) in assay [9]; -0.586 in assay [10]; 0.666 in [11]; 0.344 in [12]; 0.547 in [13]. Moreover, the z-score in assay [14] was -1.49; in [15] it was -0.56; in [16], -1.24; in [17], 1.62 (inactive); in assay [18] it was -0.739; in assay [19], -0.883. For the same molecule, in [20], the z-score is 1.2 (inactive). The molecule also had a composite z-score in assay [2] of 0.433.
`CCOC(=O)C[C@H]1[C@H](OC(=O)c2ccc(C(=O)c3ccccc3)cc2)[C@@H](NC(=O)c2ccc3ccccc3n2)c2cc(OCCCO)ccc2N1C(=O)Cc1ccc(OC)cc1`: the z-score is -1.61 (inactive) in assay [1]; -0.17 (inactive) in assay [3]; 0.313 (inactive) in assay [4]; 1.57 (inactive) in [5]; 0.802 (inactive) in assay [6]; 0.793 in [7]. Also, the z-score was -1.71 (inactive) in assay [8]; -0.298 (inactive) in assay [9]; -0.856 in assay [10]; 0.822 in assay [11]; 0.418 in assay [12]; 0.113 in assay [13]. Besides, the z-score in assay [14] was 0.37; in assay [15], 0.0914; in [16] it was 0.546; in [17], 0.295 (inactive); in assay [18], -0.181; in [19], -0.14. The z-score in assay [20] was 0.0291 (inactive). Besides, the composite z-score in assay [2] is 0.0782.
As to `CC(C)c1ccc(NN2C(C(O)c3ccc(C#N)cc3)C=CC3C(=O)N(c4ccccc4)C(=O)C32)cc1` (stereo not given), the z-score was -1.6 (inactive) in [1]; 15.4 (active) in assay [3]; 2.64 (inactive) in assay [4]; 0.567 (inactive) in [5]; 1.27 (inactive) in [6]; -1.05 in assay [7]. The z-score in [8] is -1.46 (inactive); in [9], -3.24 (inactive); in [10], -2.38; in [11] it was -0.0204; in assay [12] it was -0.708; in assay [13] it was -0.21. Besides, the z-score was -0.303 in assay [14]; -0.0634 in [15]; -1.22 in assay [16]; -0.662 (inactive) in assay [17]; 0.629 in assay [18]; 0.179 in [19]. Also, the z-score in assay [20] was -1.28 (inactive). This molecule came in with a composite z-score in assay [2] of 0.418.
